Pf Dd2 growth: qHTS Primary assay for Inhibitors of Plasmodium falciparum Dd2 growth in vitro | P. falciparum Dd2 growth, SYBR Green, 72 h | Potency, µM (series often up to 28.9 µM), for inactives: at the top dose activity, negative = inhibition, most hits filed as inhibitors | 120,000 compounds, 4.3% hits | AID 1347417, 2020; active = well fitted inhibition curve with a large enough effect;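 also: plate controls were DMSO vehicle for no effect and reference drug for full effect; nearly all actives have a fitted effect of over 65% in size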
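Infected erythrocytes (Dd2, 0.3% parasitemia, 2.5% hematocrit final) are added to compound in RPMI-1640/Albumax II medium, grown 72 h at 37C in low oxygen, then lysed with saponin/Triton-X containing SYBR Green and read by fluorescence.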
Starred values were filed as active, the others as inactive; i = inactive; [ ] = remark or other dose. This excerpt belongs to a sample that is enriched for hits. Potency is read from the fitted curve at half-maximal effect.

SMILES	Pf Dd2 growth
CN(CC1(c2ccccc2)CC1(C)C)C(=O)c1cn(C/C=C/c2ccccc2)nn1 (stereo unspecified)	-3%
CCOC(=O)c1c(C)sc(-c2c(-c3ccc4c(c3)OCCO4)[nH]c3c2c(=O)n(C)c(=O)n3C)c1O	8.9µM*
CCn1nccc1C(=O)N1CCC2(CC1)NCCc1c2[nH]c2ccc(OC)cc12	i
COc1ccc(Cn2cc(C(=O)c3ccc(C)c(C)c3)c(=O)c3ccccc32)cc1	11µM*
O=C(NC[C@H]1OC[C@@H](NC2CCCC2)[C@@H]1O)Nc1ccccc1	-10%[44.1 µM]
COC[C@@H]1CN(S(=O)(=O)c2ccc(C)c(F)c2)C[C@H]1C(N)=O	3%
O=C(N[C@@H]1CCN(C(=O)c2n[nH]c3ccccc23)C[C@H]1O)c1cccnc1	-11%
Cc1ccc(C)c(N2CCN(C(=O)c3cnn(-c4ccccc4Cl)c3C3CCN(C(=O)OC(C)(C)C)CC3)CC2)c1	3.5µM*
COc1ccc(C(=O)N2CCCC3(COc4ccccc4C(=O)N3)C2)cc1 (stereo unspecified)	-11%
COc1cccc(C(=O)NC2CCN(c3cn[nH]c(=O)c3)CC2)c1	8%
COc1ccccc1C(=O)Nc1ccc2nc(SCC(=O)N(C)c3ccccc3)sc2c1	8.9µM*
CCn1cc(S(=O)(=O)N2C[C@H]3CN(CCO)C[C@@]3(C(=O)O)C2)cn1	1%
COCCn1c(COc2ccc3c(c2)ncn3C)nnc1C1CC(N)C1 (stereo unspecified)	-17%
CN(Cc1ccc(CN2CCCC(O)(CO)C2)o1)S(C)(=O)=O (stereo unspecified)	26%
COc1ccccc1[C@@H]1CN(C(=O)c2cc(C(C)C)[nH]n2)C[C@H]1C(=O)O	-16%
C[S+](=O)([O-])c1ccc(-c2nc(C(=O)N3CCOCC3)n3ccncc23)cc1	7.9µM*
CC(=O)Nc1ccc(Nc2ncnc3c2c(-c2ccccc2)cn3-c2ccccc2)cc1	i
COc1cccc(NC(=O)NC[C@H]2O[C@@H](CO)[C@@H](O)[C@H]2N2CCN(c3ccc(F)cc3)CC2)c1	i
Cc1ccccc1Nc1c(-c2cccs2)nc2cccc(C)n12	-2%
N#Cc1ccc(C(=O)N2CCCC2c2nc(CCOCC3CC3)no2)cc1 (stereo unspecified)	i
CCOC(=O)c1c(NC(=O)COc2ccc(Cl)cc2C)sc2c1CCCCC2	-7%
Cc1cc(N2CCN(C)CC2)nc2ccc(NC(=O)Nc3ccccc3Cl)cc12	3.2µM*
Cc1cccc(OCC2CCCN(C(=O)c3sc(C(C)C)nc3C)C2)c1 (stereo unspecified)	12%
Cc1noc([C@@H]2CN(C(=O)Cc3c(F)cccc3Cl)C[C@H]2CO)n1	13%
CCOc1cccc(C(=O)Nc2ccc(NC(=O)c3ccc(Br)cc3)cc2)c1	i
SMILES	Pf Dd2 growth
COc1ccc(C2Cn3nnc(-c4noc(CCc5ccccc5)n4)c3CO2)cc1 (stereo unspecified)	i
O=C(c1ccccc1)N1CCCC(c2nn(-c3ccccc3)c(=O)[nH]2)C1 (stereo unspecified)	-24%
Cn1cc(CN2CCN3CCCC3C2)c(-c2ccc(C3CCCCC3)cc2)n1 (stereo unspecified)	8.9µM*
CC[C@H]1CN(C(=O)c2ccnc(Cl)c2)CC[C@H]1CC(=O)N1CCOCC1	-1%[44.1 µM]
Cc1oc2ncnc(N3CCCCC3)c2c1C(=O)NCC1CCN(Cc2cccc(F)c2)CC1	-17%
COc1cccc(CN2C(=O)C3(CCOCC3)CC2c2nnnn2C(C)(C)C)c1 (stereo unspecified)	1%
CCc1ccc(NCc2cccn2-c2nnc(N3CCCCCC3)s2)cc1	-16%
CCc1ccc(C(=O)NCCn2ccn3nc(-c4ccc(F)cc4)cc3c2=O)cc1	4µM*
CCCCN1CC(c2nc3ccccc3n2CCCCOc2ccccc2C)CC1=O (stereo unspecified)	10µM*
COCCN1CC(CO)C2(CCN(Cc3cccc(Cl)c3)CC2)C1 (stereo unspecified)	10µM*
O=C1CCN(C2CCC2)CCCC(c2nc(-c3cccnc3)no2)CCN1 (stereo unspecified)	-6%
CC(=O)N1CCc2c(sc3c2c(=O)n(CCc2ccccc2)c(=O)n3Cc2ccccc2C)C1	7.9µM*
COCCNC(=O)CN1CN(c2ccccc2)C2(CCN(C(=O)NC3CCCCC3)CC2)C1=O	i
O=C1CN(C(=O)c2csc3nc(-c4ccc(C(F)(F)F)cc4)cn23)CCCN1	i
CSCC(=O)N[C@H]1CCN2C(=O)c3cc(-c4ccccc4)ccc3NC(=O)[C@H]12	1%[44.1 µM]
O=C(NCCc1cnc[nH]1)[C@@H]1C[C@H]2C(=O)NCCCCCCN(S(=O)(=O)c3cccs3)[C@H]2C1	-16%
COc1ccc(NC(=O)Cn2nc3n(c2=O)CCCC3)cc1	15%
CCOCCCNC(=O)N1CCOc2ccc(CN(CC)CC)cc2C1	i
CCOc1ccccc1NC(=O)N1CCCC(Cc2ncc(C)n2C(C)C)C1 (stereo unspecified)	1.8µM*
Cc1ccc(-c2nc(C(=O)N3CCN(c4ccc(C)cc4)CC3)no2)cc1	9%
Cc1c(C(=O)OC(C)C)sc(NC(=O)C2c3ccccc3Oc3ccccc32)c1C(=O)OC(C)C	2.2µM*
COc1ccc(CNC(=O)C2(C)CCCCC(=O)N2)cc1OC (stereo unspecified)	i
CSCC(=O)N1CCCC(CCc2cccc(F)c2)C1 (stereo unspecified)	-20%
COc1ccc(C(=O)N2CCCC(Cc3nc(C4CCOCC4)no3)C2)cc1OC (stereo unspecified)	-7%
COc1ccc(C2C=C(c3ccccc3)Nc3nc(NC(C)=O)nn32)cc1 (stereo unspecified)	-30%
SMILES	Pf Dd2 growth
COc1ccc([C@H]2C[C@@H](O)[C@@H](O)[C@@H]2NC(=O)c2cc(C)n(C)n2)cc1	0%[44.1 µM]
Cc1cc(C)n(-c2nnc(Nc3ccc(C(C)C)cc3)c3ccccc23)n1	6%
Cc1ccc(S(=O)(=O)NC[C@H]2OC[C@@H](NCc3cccc(C#N)c3)[C@@H]2O)cc1	-20%[44.1 µM]
CC(C)c1nccn1CCCNC(=O)c1ccc(NC2CCC(O)CC2)nc1 (stereo unspecified)	i
O=C(Cn1cccc1-c1nc(-c2ccccc2)no1)NCc1ccccc1Cl	10µM*
C#C[C@H]1CN2CC[C@H]1C[C@@H]2CNC(=O)c1ccc(-c2ccccc2)cc1	i
CNC(=O)CCn1ncc2cc(OCc3ccccc3-c3cccc(OC)c3)ccc21	-4%[44.1 µM]
NC(=O)N1CCCC(C(=O)NCCS(=O)(=O)c2ccc(F)cc2)C1 (stereo unspecified)	25%
COc1ccc(S(=O)(=O)NC[C@@H]2C=C(C)[C@H](CC(=O)NCc3ccc(C#N)cc3)C[C@H]2C(C)C)cc1	-4%
CS(=O)(=O)N1C[C@H]2CCN(C(=O)Cc3ccccc3Cl)C[C@H]21	-1%
CC(=O)Nc1cccc(OCc2nc3c(n2Cc2ccccc2)C(=O)N(Cc2ccccc2F)CCN3)c1	i
CCC[C@@H]1CN(c2nc(SC)ncc2C(=O)OCC)C[C@H]1N(C)C	13µM*
Cc1cc(C)c(CNC(=O)c2cc(-c3ccccc3F)cc3c2OCCN3C(C)C)c(=O)[nH]1	-13%
O=C(COc1ccccc1)Nc1ccc2nc(SCC(=O)N3CCOCC3)sc2c1	i
Cc1ccc(C(=O)NC2CCCN(c3cc(-c4ccc(Cl)cc4)[nH]n3)C2)cn1 (stereo unspecified)	-9%
O=c1c2nc(Nc3cccnc3)ccc2ncn1-c1ccccc1	-23%[44.1 µM]

Compound activity from PubChem.
